According to PubChem BioAssay AID1159580 (chemical genetic matrix, 2015):
Screen size: about 5,500 compounds; about 2,000 (36%) were called active. Roughly 18% stayed inconclusive and do not appear here. Rule as the data show it: active = normalized growth mostly below about 0.91 (no sharp cut-off); inconclusive = no clear call, values can overlap the other calls; inactive = mostly above about 0.92. Some of the results follow.

Experiment: chemical genetic growth profiling, strain panel (AID 1159580);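 also: tested at 20 µM; growth read once vehicle control cultures reached saturation at 30 °C; 1 = growth at the plate median or of vehicle wells; lower values mean less growth of the strain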
Conditions: S. cerevisiae deletion strains, growth OD

Measured: normalized growth

CCCCCCCCCCC[C@@H](C[C@H]1OC(=O)[C@H]1CCCCCC)OC(=O)[C@@H](CC(C)C)NC=O
inactive: locus YAL013W, strain DEP1, hits give low values 1.05 | locus YAL021C, strain ccr4, hits give low values 1.01 | locus YAL026C, strain drs2, hits give low values 1.05 | locus YAL030W, strain snc1, hits give low values 1.03 | locus YBL061C, strain skt5, hits give low values 1.02 | locus YBR009C, strain hhf1, hits give low values 1.04 | locus YBR021W, strain FUR4, hits give low values 1.05 | locus YBR023C, strain chs3, hits give low values 0.994 | locus YBR171W, strain sec66, hits give low values 1.06 | locus YBR229C, strain ROT2, hits give low values 1.02 | locus YBR231C, strain swc5, hits give low values 0.965 | locus YBR279W, strain paf1, hits give low values 1 | locus YCL011C, strain gbp2, hits give low values 1.05 | locus YCL016C, strain dcc1, hits give low values 1.01 | locus YCL029C, strain bik1, hits give low values 1.03 | locus YCL061C, strain MRC1, hits give low values 1.05 | locus YCL069W, strain vba3, hits give low values 1.05 | locus YCR088W, strain abp1, hits give low values 1.02 | locus YDL005C, strain med2, hits give low values 1.03 | locus YDL035C, strain GPR1, hits give low values 1.05 | locus YDL040C, strain nat1, hits give low values 1 | locus YDL074C, strain BRE1, hits give low values 1.05 | locus YDL101C, strain DUN1, hits give low values 1.02 | locus YDL134C, strain PPH21, hits give low values 1.02 | locus YDL185W, strain tfp1, hits give low values 0.992 | locus YDL192W, strain arf1, hits give low values 1.03 | locus YDR001C, strain nth1, hits give low values 1.05 | locus YDR069C, strain doa4, hits give low values 1.02 | locus YDR101C, strain arx1, hits give low values 1.03 | locus YDR137W, strain rgp1, hits give low values 0.978 | locus YDR150W, strain NUM1, hits give low values 1.06 | locus YDR159W, strain sac3, hits give low values 1.01 | locus YDR162C, strain NBP2, hits give low values 1.02 | locus YDR195W, strain ref2 1.02 | locus YDR297W, strain sur2, hits give low values 1.04 | locus YDR318W, strain mcm21, hits give low values 1.01 | locus YDR334W, strain swr1, hits give low values 1.03 | locus YDR335W, strain msn5, hits give low values 1.05 | locus YDR388W, hits give low values 1.02 | locus YDR392W, strain spt3, hits give low values 1.1 | locus YDR502C, strain sam2, hits give low values 1.03 | locus YEL003W, strain gim4, hits give low values 1.02 | locus YEL037C, strain rad23, hits give low values 1.06 | locus YEL061C, strain CIN8 (second series), hits give low values 1.04 | locus YEL061C, strain CIN8, hits give low values 1.01 | locus YER015W, strain faa2, hits give low values 1.02 | locus YER016W, strain bim1, hits give low values 1.01 | locus YER110C, hits give low values 1.02 | locus YER111C, strain swi4, hits give low values 1.06 | locus YER155C, strain BEM2 (second series), hits give low values 1.07 | locus YER155C, strain BEM2, hits give low values 1.03 | locus YER167W, strain BCK2, hits give low values 1.02 | locus YFR010W, strain ubp6, hits give low values 1.05 | locus YGL078C, strain dbp3, hits give low values 1.03 | locus YGL086W, strain mad1, hits give low values 1.01 | locus YGL167C, strain pmr1, hits give low values 0.994 | locus YGL173C, strain kem1, hits give low values 1.04 | locus YGL227W, strain vid30, hits give low values 1.02 | locus YGL240W, strain doc1, hits give low values 1.06 | locus YGL248W, strain PDE1, hits give low values 1.03 | locus YGL253W, strain hxk2, hits give low values 1.04 | locus YGR078C, strain PAC10, hits give low values 1.05 | locus YGR135W, strain pre9, hits give low values 1.02 | locus YGR252W, strain gcn5, hits give low values 1.08 | locus YHR013C, strain ard1, hits give low values 1.03 | locus YHR027C, strain rpn1, hits give low values 1.05 | locus YHR030C, strain SLT2, hits give low values 1.04 | locus YHR079C, strain IRE1 (second series), hits give low values 1 | locus YHR094C, strain hxt1, hits give low values 1 | locus YHR129C, strain ARP1, hits give low values 1.04 | locus YHR142W, strain chs7, hits give low values 1.04 | locus YHR200W, strain rpn10, hits give low values 1.03 | locus YIL066C, strain RNR3, hits give low values 1.03 | locus YIL073C, strain SPO22, hits give low values 1.06 | locus YIL125W, strain kgd1, hits give low values 1 | locus YIR030C, strain dcg1, hits give low values 1.03 | locus YJL092W, strain hpr5, hits give low values 1.04 | locus YJL095W, strain BCK1 (second series), hits give low values 1.03 | locus YJL095W, strain BCK1, hits give low values 1.05 | locus YJL115W, strain asf1, hits give low values 1.06 | locus YJL129C, strain trk1, hits give low values 1.04 | locus YJL134W, strain LCB3, hits give low values 1.02 | locus YJL154C, strain vps35, hits give low values 1.07 | locus YJL164C, strain tpk1, hits give low values 1.04 | locus YJL166W, strain qcr8, hits give low values 1.04 | locus YJL168C, strain set2, hits give low values 1 | locus YJL187C, strain SWE1 (second series), hits give low values 1.03 | locus YJL187C, strain SWE1, hits give low values 1.04
